From PubChem
MCL1-BIM inh = disrupts human MCL1 binding to BIM-BH3 peptide | Q07820 | inhibition, % at 10.9 µM | AID 2057 | GST-MCL1 / FITC-Bim-BH3 fluorescence polarization | actives 0.68% (n = 320,000);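 active means inhibition above the mean inhibition of all tested compounds plus 3 SD, set per campaign, cut at about 40% in these data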;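 further: higher means more loss of mP so more displacement of Bim peptide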
eIF4E 4G PPI = blocks eIF4E binding to eIF4G. actives 0.37% (n = 220,000). P63073+Q04637. inhibition, % at 21.7 µM. TR-FRET eIF4E-eIF4GI(517-606) binding, 2 h. AID 782;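 active means inhibition above about 30%, limit read from the data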
Mcl1 Noxa PPI = Mcl-1/Noxa interaction inhibition; AID 1022; inhibition, % at 21.7 µM; actives 1.5% (n = 220,000); TR-FRET Mcl-1/Noxa peptide binding, 2 h; Q07820;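 active means compounds that cut the protein-peptide binding signal by more than 50% relative to plate controls in a single-dose test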;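 further: His-tagged Mcl-1 with rhodamine Noxa BH3 peptide and terbium anti-His antibody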
14-3-3 Bad inh = disrupts binding of bovine 14-3-3 zeta to phospho-Bad peptide | P63103 | TR-FRET 14-3-3zeta/Dy647-pBad peptide displacement, 1 h | inhibition, % at 21.7 µM | actives 0.71% (n = 220,000);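 active means inhibition above about 70%, limit read from the data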
Target sequence (P63103 whole entry, looked up): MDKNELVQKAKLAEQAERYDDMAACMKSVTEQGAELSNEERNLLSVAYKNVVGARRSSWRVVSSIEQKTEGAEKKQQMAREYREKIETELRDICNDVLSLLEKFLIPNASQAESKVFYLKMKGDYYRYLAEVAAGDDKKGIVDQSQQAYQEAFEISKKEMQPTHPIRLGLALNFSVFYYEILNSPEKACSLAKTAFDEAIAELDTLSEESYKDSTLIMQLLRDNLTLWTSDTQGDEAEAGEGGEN
Mcl-1 Bim block = inhibitors of Bim-Mcl-1 interaction, human | inhibition, % at 10 µM | actives 0.1% (n = 190,000) | AID 1009 | Bead-based flow cytometry, Bim peptide-Mcl-1 binding | Q07820; in the data active means inhibition above about 40%
Mcl1 Bid PPI = Mcl-1/Bid interaction inhibition; TR-FRET Mcl-1/Bid-Dy647 peptide binding, 1536-well; inhibition, % at 21.7 µM; actives 0.97% (n = 220,000); AID 1021;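 active means compounds that cut the binding signal by more than half at the single screening dose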;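 further: His-tagged Mcl-1 with europium anti-His antibody binding Bid BH3 peptide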
Bcl-xL conf = counter-screen for MCL1 inhibitors: confirmation of human Bcl-xL inhibitors. inhibition, % at 10.9 µM. GST-Bcl-xL / FITC-Bim BH3 peptide FP binding. shares compounds with MCL1-BIM inh. actives 54% (n = 1,700). AID 2166;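 active means inhibition above a cutoff equal to the mean inhibition of all tested compounds plus 3 SD, cut at about 30% in these data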
Target sequence (Q07817 whole entry, looked up): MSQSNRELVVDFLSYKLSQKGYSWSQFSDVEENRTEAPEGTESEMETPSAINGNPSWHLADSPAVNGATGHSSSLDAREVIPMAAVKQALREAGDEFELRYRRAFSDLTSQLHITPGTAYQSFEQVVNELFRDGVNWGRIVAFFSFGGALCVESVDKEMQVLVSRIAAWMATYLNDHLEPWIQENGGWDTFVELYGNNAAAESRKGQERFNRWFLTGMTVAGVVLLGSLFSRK
MCL1 inh confirm = MCL1-BIM-BH3 interaction inhibition, confirmation. shares compounds with MCL1-BIM inh. GST-MCL1 / FITC-Bim-BH3 fluorescence polarization. inhibition, % at 10.9 µM. actives 61% (n = 1,700). AID 2168;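 active means inhibition above the average of all tested compounds plus 3 SD, cut at about 40% in these data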
A number is an active result; – = inactive; · = not tested or not shown; + = active, no number; [ ] = remark or other dose. An excerpt weighted towards active compounds, which were near 2.6% of everything screened.

SMILES	MCL1-BIM inh	eIF4E 4G PPI	Mcl1 Noxa PPI	14-3-3 Bad inh	Mcl-1 Bim block	Mcl1 Bid PPI	Bcl-xL conf	MCL1 inh confirm
CCN(CC)c1ccc2cc(-c3nc4ccccc4[nH]3)c(=O)oc2c1	75.5	–	–	–	–	96.3	89.5	105.0
CCOC(=O)N1CCN(C(=O)/C=C/c2cccc([N+](=O)[O-])c2)CC1	–	–	–	–	–	–	·	·
COc1ccc(C2=CC3=C(Br)C(=O)C(C)(OC(=O)c4cccs4)C(=O)C3=CO2)cc1 (configuration not stated)	42	·	·	·	·	·	–	51
O=C(Nc1ccc(Cl)cc1)C1C2C=CC3(O2)C1C(=O)N(CCCN1CCCCC1)C3C(=O)NC1CCCCC1 (configuration not stated)	–	·	·	·	·	·	·	·
CCOC(=O)C1=C(COC(=O)c2ccco2)NC(=O)NC1CC (configuration not stated)	–	·	·	·	·	·	·	·
Cc1nc(Cl)c2c(n1)NC1=C(O2)C(=O)CCC1	198.0	–	–	–	–	–	145.8	175.3
CC[C@@]1(O)C(=O)OCc2c1cc1n(c2=O)Cc2cc3c(CN(C)C)c(O)ccc3nc2-1	+	·	·	·	·	·	+	+
CCn1ncc(S(=O)(=O)Nc2cc(Cl)ccc2C)c1C	–	·	·	·	·	·	·	·
Cc1cccc(-n2nnnc2-c2cnccc2C(F)(F)F)c1C	–	–	–	–	·	–	·	·
CCOc1ccc(S(=O)(=O)N(C(=O)c2ccco2)c2cc3sc(=O)oc3c3ccccc23)cc1	–	–	–	–	–	–	·	·
COc1ccccc1NC(=O)Cn1nnc(-c2ccccc2NC(=O)c2cc3ccccc3oc2=O)n1	–	·	–	·	–	–	·	·
O=C(O)COc1ccccc1C(Nc1ccccn1)c1cc(Cl)c2cccnc2c1O (configuration not stated)	79	–	91	–	–	74	–	89
CCCCC1=CC2=CC(=O)C(C)(OC(=O)c3ccc(Cl)nc3)C(=O)C2=CO1 (configuration not stated)	66	·	·	·	·	·	48	65
Brc1cccc(C=Nc2cccc3ncccc23)c1	–	·	·	·	·	·	·	·
Oc1cc2c(cc1O)[C@H]1c3ccc(O)c(O)c3OC[C@@]1(O)C2	57	·	·	·	·	·	76	108
CCCN1CCCc2cc(CN(CCCN3CCOCC3)C(=O)Nc3ccc(OCC)cc3)ccc21	–	–	–	–	–	–	·	·
COc1ccc([N+](=O)[O-])cc1NC(=O)C(C)Sc1nc(-c2ccccc2)cs1 (configuration not stated)	–	–	–	–	–	–	·	·
Oc1ccc(/C=N/Nc2ncnc3c2ncn3Cc2ccccc2)cc1O	57	–	–	–	–	–	–	–
COCCn1c(SCC(=O)NC(=O)NC(C)C)nc2ccccc21	–	–	–	–	–	–	·	·
Oc1ccc(Nc2ncnc3c2oc2ccccc23)cc1	–	·	·	·	·	·	·	·
CCCCOc1ccc(C(=O)N2CCNC(=O)C2)cc1	–	·	·	·	·	·	·	·
CCn1c(CSc2ncccn2)nnc1SCC(=O)N1CCc2ccccc21	103	–	–	–	–	–	–	–
COc1cccc(/C=N/n2c(CO)nc3ccccc32)c1OC	–	–	–	–	–	–	·	·
Cc1ccc(C)n1-c1ccccc1N	87	–	–	–	–	–	–	–
O=C(CCNC(=O)c1ccccc1Cl)NCCC1=CCCCC1	–	·	·	·	·	·	·	·
SMILES	MCL1-BIM inh	eIF4E 4G PPI	Mcl1 Noxa PPI	14-3-3 Bad inh	Mcl-1 Bim block	Mcl1 Bid PPI	Bcl-xL conf	MCL1 inh confirm
CC(=O)c1ccc2noc(-c3ccc(F)cc3)c2c1	98	–	–	–	–	–	82	103
Cc1ccc(Nc2[nH]c(=O)c3ccccc3c2C(=O)c2ccccc2)cc1	–	·	·	·	·	·	·	·
CCOc1cc(-c2ccc(N)c(OCC)c2)ccc1N	174	–	–	–	–	–	134	183
COC(=O)C1=C(C)NC(=O)C1(NC(=O)c1cccnc1)C(F)(F)F (configuration not stated)	–	–	–	–	–	–	·	·
COc1ccc(/C=C(/NC(=O)c2ccc(OC)c(OC)c2)C(=O)NCCCn2ccnc2)cc1	–	·	·	·	·	·	·	·
Cc1nn(CC(=O)Nc2ccc(S(N)(=O)=O)cc2)c(=O)c2ccccc12	–	·	·	·	·	·	·	·
Cc1ccc(SCCNC(=S)Nc2cc(C)ccc2C)cc1	–	–	–	–	–	–	·	·
CCOc1ccc(NC(=O)Cn2nnc(C(=O)NCc3ccc4c(c3)OCO4)c2N)cc1	–	·	·	·	·	·	·	·
Cc1ccc2c3c(cccc13)-c1ccccc1C2=O	42	–	–	–	–	–	–	–
